Measured values: PubChem BioAssay (Tox21)
Values without a mark were called inactive. Inconclusive results are not listed. Where a call stands in place of a potency, no number is given. Active and inactive are the calls of the source. Unless noted, the call rests on the fitted dose curve.

Legend:
[1] = Nuclear factor erythroid 2-related factor 2/antioxidant responsive element (Nrf2/ARE) small molecule agonists: luciferase reporter gene qHTS assay in human keratinocytes (AID 1919969); further: nearly all actives have a fitted effect of over 35% in size
[2] = target: Gonadotropin-releasing hormone receptor (Homo sapiens) (UniProt P30968); assay: Human gonadotropin-releasing hormone receptor (GnRHR) small molecule agonists, calcium flux assay in GnRHR-HEK293 cells (AID 1920063); further: nearly all actives have a fitted effect of over 35% in size
How it was run: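 We seeded human GnRHR-expressing HEK293 cells for 18 hours, loaded them with calcium dye for an hour at 37 C, added test compounds, and recorded fluorescence intensity kinetically for three minutes.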

[3] = target: KiSS-1 receptor (Homo sapiens) (UniProt Q969F8); assay: Human kisspeptin (KISS1R) small molecule agonists, calcium flux assay in KISS1R-HEK293 cells (AID 1920064; active means well fitted activation curve with a large enough effect in the repeat runs)
How it was run: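 Kinetic calcium assay, 1 s sampling over 3 min at Ex/Em 480/540, in HEK293 cells engineered with human KISS1R; compounds delivered in DMSO after 1 h dye loading.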

[4] = G protein-coupled receptor (GPCR) small molecule agonists, calcium flux assay: HEK293 wild type cell line counter screen (AID 1920065)
How it was run: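 Calcium-sensitive dye, loaded 1 h at 37 C into cells cultured 18 h, reports compound-evoked calcium release as fluorescence (Ex/Em 480/540), measured over 3 min. Agonist mode; 15-point titrations, triplicate.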

[5] = p53 small molecule agonists, cell-based qHTS assay with human liver microsomes (AID 1963577);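 further: p53 response element beta-lactamase reporter cells with liver microsomes plus NADPH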
How it was run: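 HLM-supplemented p53RE-bla reporter assay: 16 h compound exposure at 37 C, microsomes and NADPH each 0.5 mg/mL final, read by fluorescence intensity.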

[6] = p53 small molecule agonists, cell-based qHTS assay with rat liver microsomes (AID 1963578)
How it was run: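 Quantitative HTS of the Tox21 10K library: p53RE-bla cells, rat liver microsomes plus NADPH at 0.5 mg/mL final each, 16 h at 37 C, beta-lactamase fluorescence detection.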

[7] = p53 small molecule agonists, cell-based qHTS assay with human liver microsomes: qHTS cell viability counter screen (AID 1963579); further: nearly all actives have a fitted effect of over 45% in size
How it was run: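 Viability of p53RE-bla cells is measured as CellTiter-Glo luminescence following a 16 h, 37 C incubation with compound, liver microsomes from human donors and NADPH.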

[8] = p53 small molecule agonists, cell-based qHTS assay with rat liver microsomes: qHTS cell viability counter screen (AID 1963580); further: nearly all actives have a fitted effect of over 45% in size
How it was run: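 In HCT-116 cells carrying a p53 response element-bla reporter, compounds were metabolically activated in situ by rat liver microsomes with NADPH over 16 h. Cell ATP content then served as the cytotoxicity measure.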

[9] = p53 small molecule agonists, cell-based qHTS assay: qHTS cell viability counter screen (AID 1963581); further: nearly all actives have a fitted effect of over 45% in size
How it was run: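 Following 5 h attachment, HCT-116 p53RE-bla cells took up compound for 16 h at 37 C; the reporter was read with B/G FRET substrate (2 h RT), and viability then via CellTiter-Glo ATP luminescence.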

[10] = p53 small molecule agonists, cell-based qHTS assay (AID 1963582; active means well fitted activation curve with a large enough effect in the signal ratio in the repeat runs, not every such curve was filed as active; the % refers to the signal ratio)
How it was run: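 In this cell-based concentration-response screen, a p53 response element drives beta-lactamase; cells received DMSO-borne compounds after 5 h culture and were incubated a further 16 h before FRET substrate development.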

[11] = cAMP Responsive Elements (CRE) small molecule agonists, cell-based qHTS assay (AID 1963590)
How it was run: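 A CRE-responsive beta-lactamase reporter in HEK 293T cells was used. Treatment ran 3 h at 37 C; detection used LiveBLAzer B/G FRET substrate for 2 h at room temperature.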

[12] = target: D(2) dopamine receptor (Homo sapiens) (UniProt P14416); assay: Dopamine D2 receptor (DRD2) small molecule agonists, cell-based qHTS assay (AID 1963594); further: nearly all actives have a fitted effect of over 35% in size
How it was run: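 HEK293 cells stably expressing DRD2 were cultured 24 h at 37 C, then given Ro20-1724 (0.1 mM final) and compounds for 10 min at room temperature. NKH477 (200nM) was then added for 30 min. cAMP was read by HTRF.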

[13] = target: D(2) dopamine receptor (Homo sapiens) (UniProt P14416); assay: Dopamine D2 receptor (DRD2) small molecule antagonists, cell-based qHTS assay (AID 1963595; active means well fitted inhibition curve with a large enough effect in the signal ratio in the repeat runs, with a control signal flat; the % refers to the signal ratio)
How it was run: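 HEK293 cells stably expressing DRD2, preincubated with 0.1 mM Ro20-1724 and compounds 10 min, were stimulated with 200 nM NKH477 plus 12 nM quinpirole for 30 min at room temperature; cAMP measured by HTRF (665/620 nm).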

[14] = target: Beta-2 adrenergic receptor (Homo sapiens) (UniProt P07550); assay: Adrenergic beta2 receptor (ADRB2) small molecule antagonists, cell-based qHTS assay (AID 1963592); further: series mostly up to about 92 µM; nearly all actives have a fitted effect of over 50% in size
How it was run: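 Cells (CHO, stable ADRB2 overexpression) incubated 18-20hr at 37C; compounds added from DMSO; agonist mix (1nM isoproterenol, 100uM IBMX, 25uM Ro-20-1724) added; 0.5hr RT; d2-cAMP and anti-cAMP-cryptate added; 1hr RT; 665/615 nm read.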

[15] = target: Beta-2 adrenergic receptor (Homo sapiens) (UniProt P07550); assay: Adrenergic beta2 receptor (ADRB2) small molecule agonists, cell-based qHTS assay (AID 1963593);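 further: CHO cells stably overexpressing human ADRB2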
How it was run: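 CHO cells stably over-expressing ADRB2 were plated overnight at 37C, then dosed with compounds plus a stimulation mix containing 100uM IBMX and 25uM Ro-20-1724 for 0.5hr at room temperature. cAMP was measured by HTRF competition, 1hr.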

[16] = target: 5-hydroxytryptamine receptor 2A (Homo sapiens) (UniProt P28223); assay: 5-hydroxytryptamine receptor 2A (HTR2A) small molecule antagonists, cell-based qHTS assay (AID 1963586); further: nearly all actives have a fitted effect of over 45% in size; further: potency means the concentration at half of the fitted maximal effect
How it was run: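 Antagonist-mode intracellular calcium assay: DOI (4 nM) added after 5 min compound pre-incubation at room temperature to dye-loaded HTR2A-CHO cells. Fluorescence followed for 3 min, sampled every second.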

[17] = target: 5-hydroxytryptamine receptor 2A (Homo sapiens) (UniProt P28223); assay: 5-hydroxytryptamine receptor 2A (HTR2A) small molecule agonists, cell-based qHTS assay (AID 1963587); further: nearly all actives have a fitted effect of over 30% in size
How it was run: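 HTR2A-CHO cells, plated 18 h at 37 C/5% CO2, dye-loaded 1 h at 37 C; compounds in DMSO added by pin tool (agonist mode). Intracellular calcium flux read as kinetic fluorescence on FDSS over 2 min at 1 s intervals.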

[18] = target: Muscarinic acetylcholine receptor M1 (Homo sapiens) (UniProt P11229); assay: Cholinergic receptor muscarinic 1 (CHRM1) small molecule agonists, cell-based qHTS assay (AID 1963589); further: nearly all actives have a fitted effect of over 35% in size
How it was run: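 Measures agonist-induced intracellular calcium rise. Stable human CHRM1 CHO line, 1 h dye load at 37 C, compounds from DMSO, kinetic fluorescence read.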

[19] = cAMP Responsive Elements (CRE) small molecule antagonists, cell-based qHTS assay (AID 1963591; active means well fitted inhibition curve with a large enough effect in the signal ratio in the repeat runs, not every such curve was filed as active; the % refers to the signal ratio)
How it was run: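 HEK293T cells carrying a CRE-driven beta-lactamase reporter receive compound and NKH477 (0.25 uM final) for 3 h. Fluorescence from LiveBLAzer B/G FRET substrate is read after 2 h at room temperature.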

[20] = target: Muscarinic acetylcholine receptor M1 (Homo sapiens) (UniProt P11229); assay: Cholinergic receptor muscarinic 1 (CHRM1) small molecule antagonists, cell-based qHTS assay (AID 1963588); further: nearly all actives have a fitted effect of over 40% in size
How it was run: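 CHRM1-CHO calcium-flux assay, antagonist mode. Cells were seeded 18 h, dye-loaded 1 h at 37 C and given compound for 5 min at RT, then acetylcholine was added at 50nM. FDSS fluorescence was read 3 min; 15 concentrations, three runs.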

5-hydroxytryptamine receptor 2A (Homo sapiens), sequence (P28223 whole entry, looked up): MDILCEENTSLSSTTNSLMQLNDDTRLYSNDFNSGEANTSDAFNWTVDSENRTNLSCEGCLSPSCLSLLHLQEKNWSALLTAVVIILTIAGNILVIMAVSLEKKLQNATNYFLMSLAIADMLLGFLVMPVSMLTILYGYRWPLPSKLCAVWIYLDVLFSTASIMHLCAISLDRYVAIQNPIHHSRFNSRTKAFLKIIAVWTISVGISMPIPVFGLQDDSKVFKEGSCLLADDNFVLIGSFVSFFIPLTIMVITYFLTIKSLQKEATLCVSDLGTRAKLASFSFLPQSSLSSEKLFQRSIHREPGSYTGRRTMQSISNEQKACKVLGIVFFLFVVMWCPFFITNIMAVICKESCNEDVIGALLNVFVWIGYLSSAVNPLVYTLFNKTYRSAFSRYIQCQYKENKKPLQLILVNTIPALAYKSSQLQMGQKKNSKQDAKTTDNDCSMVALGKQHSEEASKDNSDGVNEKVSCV
Gonadotropin-releasing hormone receptor (Homo sapiens), sequence (P30968 whole entry, looked up): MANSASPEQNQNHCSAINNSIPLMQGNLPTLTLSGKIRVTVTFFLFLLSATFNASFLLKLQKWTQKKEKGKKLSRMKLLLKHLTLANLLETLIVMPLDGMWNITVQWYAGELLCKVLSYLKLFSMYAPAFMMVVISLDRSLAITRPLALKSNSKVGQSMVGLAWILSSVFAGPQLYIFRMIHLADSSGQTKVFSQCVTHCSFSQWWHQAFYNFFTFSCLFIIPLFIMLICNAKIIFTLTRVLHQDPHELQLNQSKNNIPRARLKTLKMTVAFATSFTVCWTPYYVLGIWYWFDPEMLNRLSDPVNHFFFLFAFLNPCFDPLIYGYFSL
Beta-2 adrenergic receptor (Homo sapiens), sequence (P07550 whole entry, looked up): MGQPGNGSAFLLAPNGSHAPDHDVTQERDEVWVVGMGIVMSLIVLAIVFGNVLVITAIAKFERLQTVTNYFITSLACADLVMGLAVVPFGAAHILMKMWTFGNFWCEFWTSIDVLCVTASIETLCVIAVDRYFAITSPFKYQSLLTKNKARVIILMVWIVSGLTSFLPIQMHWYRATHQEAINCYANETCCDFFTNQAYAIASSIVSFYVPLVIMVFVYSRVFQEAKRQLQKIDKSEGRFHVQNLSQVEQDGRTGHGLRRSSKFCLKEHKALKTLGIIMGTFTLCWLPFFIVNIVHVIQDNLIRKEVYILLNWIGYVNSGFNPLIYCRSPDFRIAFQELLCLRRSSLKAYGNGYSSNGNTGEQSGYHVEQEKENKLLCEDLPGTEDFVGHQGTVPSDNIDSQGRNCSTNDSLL
KiSS-1 receptor (Homo sapiens), sequence (Q969F8 whole entry, looked up): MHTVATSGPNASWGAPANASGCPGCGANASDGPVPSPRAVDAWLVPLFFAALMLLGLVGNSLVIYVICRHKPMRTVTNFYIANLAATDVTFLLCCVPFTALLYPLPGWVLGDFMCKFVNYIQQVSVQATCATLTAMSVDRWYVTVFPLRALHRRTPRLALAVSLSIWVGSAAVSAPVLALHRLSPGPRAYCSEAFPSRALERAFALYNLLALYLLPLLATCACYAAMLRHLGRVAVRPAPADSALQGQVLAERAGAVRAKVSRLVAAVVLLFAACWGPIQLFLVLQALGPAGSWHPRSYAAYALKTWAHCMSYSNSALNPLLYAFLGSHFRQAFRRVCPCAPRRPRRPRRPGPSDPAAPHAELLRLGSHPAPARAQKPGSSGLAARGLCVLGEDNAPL
D(2) dopamine receptor (Homo sapiens), sequence (P14416 whole entry, looked up): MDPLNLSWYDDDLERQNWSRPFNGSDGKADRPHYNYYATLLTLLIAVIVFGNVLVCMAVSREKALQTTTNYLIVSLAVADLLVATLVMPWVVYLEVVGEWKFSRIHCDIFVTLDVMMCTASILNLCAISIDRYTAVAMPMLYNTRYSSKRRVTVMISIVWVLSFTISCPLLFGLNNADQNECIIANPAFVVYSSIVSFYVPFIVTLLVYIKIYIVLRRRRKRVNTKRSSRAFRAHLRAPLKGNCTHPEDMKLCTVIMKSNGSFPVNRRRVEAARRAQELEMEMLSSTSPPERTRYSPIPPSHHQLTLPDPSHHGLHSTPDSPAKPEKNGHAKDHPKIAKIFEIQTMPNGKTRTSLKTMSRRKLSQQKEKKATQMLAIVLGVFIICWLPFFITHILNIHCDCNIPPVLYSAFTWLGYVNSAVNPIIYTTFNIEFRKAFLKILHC
Muscarinic acetylcholine receptor M1 (Homo sapiens), sequence (P11229 whole entry, looked up): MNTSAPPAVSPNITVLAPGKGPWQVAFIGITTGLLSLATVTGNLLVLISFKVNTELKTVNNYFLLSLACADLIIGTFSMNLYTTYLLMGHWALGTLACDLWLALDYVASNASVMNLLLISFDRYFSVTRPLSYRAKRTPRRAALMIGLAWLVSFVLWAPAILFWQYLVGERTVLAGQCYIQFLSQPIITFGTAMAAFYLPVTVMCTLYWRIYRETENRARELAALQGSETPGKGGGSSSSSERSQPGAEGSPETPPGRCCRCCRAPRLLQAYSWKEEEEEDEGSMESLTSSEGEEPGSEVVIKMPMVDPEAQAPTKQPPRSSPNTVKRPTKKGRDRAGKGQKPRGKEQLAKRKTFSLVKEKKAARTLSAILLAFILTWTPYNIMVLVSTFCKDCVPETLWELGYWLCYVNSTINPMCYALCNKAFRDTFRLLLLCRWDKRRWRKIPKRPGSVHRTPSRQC

## CC(C)(Sc1cc(C(C)(C)C)c(O)c(C(C)(C)C)c1)Sc1cc(C(C)(C)C)c(O)c(C(C)(C)C)c1
[1]
  Potency: inactive
[2]
  Potency: inactive
[3]
  outcome: inactive
[4]
  outcome: inactive
[5]
  Potency: inactive
[6]
  Potency: inactive
[7]
  Potency: inactive
[8]
  Potency: inactive
[9]
  Potency: inactive
[10]
  Potency: inactive
[11]
  Potency: inactive
[12]
  Potency: inactive
[13]
  Potency: inactive

## Nc1nc2c(ncn2CCC(CO)CO)c(=O)[nH]1
[1]
  Potency: inactive
[2]
  Potency: inactive
[3]
  outcome: inactive
[4]
  outcome: inactive
[5]
  Potency: inactive
[6]
  Potency: inactive
[7]
  Potency: inactive
[8]
  Potency: inactive
[9]
  Potency: inactive
[11]
  Potency: inactive
[14]
  Potency: inactive
[15]
  Potency: inactive
[13]
  Potency: inactive

## c1ccc(C(O[C@H]2CCCN(CCc3ccc4c(c3)OCO4)C2)c2ccccc2)cc1
[1]
  Potency: inactive
[2]
  Potency: inactive
[3]
  outcome: inactive
[4]
  outcome: inactive
[5]
  Potency: inactive
[6]
  Potency: inactive
[7]
  Potency: inactive
[8]
  Potency: inactive
[9]
  Potency: inactive
[16]
  Potency: 9.18 µM (active)
[17]
  Potency: inactive
[18]
  Potency: inactive
[11]
  Potency: inactive
[19]
  Potency: inactive
[12]
  Potency: inactive
[13]
  Potency: inactive

## CCC(C)N(C)C(=O)c1cc2ccccc2c(-c2ccccc2Cl)n1 (centres undefined)
[1]
  Potency: inactive
[2]
  Potency: inactive
[3]
  outcome: inactive
[4]
  outcome: inactive
[5]
  Potency: inactive
[6]
  Potency: inactive
[7]
  Potency: inactive
[8]
  Potency: inactive
[9]
  Potency: inactive
[10]
  Potency: inactive
[16]
  Potency: inactive
[18]
  Potency: inactive
[11]
  Potency: inactive
[14]
  Potency: inactive
[12]
  Potency: inactive
[13]
  Potency: inactive

## CCCOc1ccccc1-c1nc2n[nH]nc2c(=O)[nH]1
[1]
  Potency: inactive
[2]
  Potency: inactive
[3]
  outcome: inactive
[4]
  outcome: inactive
[5]
  Potency: inactive
[6]
  Potency: inactive
[7]
  Potency: inactive
[8]
  Potency: inactive
[9]
  Potency: inactive
[14]
  Potency: inactive
[13]
  Potency: inactive

## COC(C)(C)CCCC(C)CC=O (centres undefined)
[1]
  Potency: inactive
[2]
  Potency: inactive
[3]
  outcome: inactive
[4]
  outcome: inactive
[5]
  Potency: inactive
[6]
  Potency: inactive
[7]
  Potency: inactive
[8]
  Potency: inactive
[9]
  Potency: inactive
[10]
  Potency: inactive
[17]
  Potency: inactive
[20]
  Potency: inactive
[18]
  Potency: inactive
[19]
  Potency: inactive
[14]
  Potency: inactive
[12]
  Potency: inactive
[13]
  Potency: inactive

## Nc1nc(-c2ccc([N+](=O)[O-])cc2)cs1
[1]
  Potency: inactive
[2]
  Potency: inactive
[3]
  outcome: inactive
[4]
  outcome: inactive
[5]
  Potency: inactive
[6]
  Potency: inactive
[7]
  Potency: inactive
[8]
  Potency: inactive
[9]
  Potency: inactive
[10]
  Potency: inactive
[17]
  Potency: inactive
[20]
  Potency: inactive
[18]
  Potency: inactive
[11]
  Potency: inactive
[19]
  Potency: inactive
[14]
  Potency: inactive
[12]
  Potency: inactive
[13]
  Potency: inactive
